Source: ChEMBL document CHEMBL3988442, “University of Dundee, Small-Polar-MMV Screening Library” (2021)

biological target: AMP-activated protein kinase, AMPK (Homo sapiens) (UniProt P54646+O43741+P54619+Q9UGJ0+Q9Y478+Q13131+Q9UGI9); assay: AMP-dependent Kinase enzyme assay. An in vitro enzyme assay that detects ADP turnover that is directly proportional to AMPK activity. This uses naive AMPK that is activated during the assay with MK-8722; type: functional; design: scale not given: direction of the effect not stated beside the values; conditions: 30 µM

In order of rising Percent Effect:
1. CCCC(=O)Nc1cnn(CC(=O)Nc2ccc(SC)cc2)c1  -33.2%
2. COCCC(=O)N(C)CCC1=CCN(C)CC1  -12.9%
3. CCOCCCNCc1cc(O)c2cc(C)ccc2n1  -9.04%
4. COc1ccccc1OCc1nc2cc3c(cc2c(=O)o1)OCCCO3  -8.93%
5. Cc1ncsc1CCN(C)C(=O)CCc1nc2cccnc2n1C  -7.17%
6. Cc1nonc1CN1CC[C@@](O)(C2CCOCC2)[C@H](C)C1  -6.73%
7. CCN(C(=O)Cn1cc(NC(=O)C(C)(C)C)cn1)c1ccccc1  -3.26%
8. COc1ccccc1CC(=O)N(C)Cc1cc(C)on1  -2.06%
9. COc1ccc(Br)c(NC(=O)NCc2cnn(C)c2)c1  -1.99%
10. COc1cccc(-c2nc(CNCc3cccnc3)cs2)c1  -1.6%
11. COc1cnc(N2CCN(C)CC2)nc1-c1ccnn1C  0.474%
12. CSCCC(NC(N)=O)C(=O)NCc1ccc(-n2cccn2)cc1 (centres undefined)  0.578%
13. Clc1ccc(N2CCC(OCC3CCCCO3)CC2)nc1 (centres undefined)  3.4%
14. Fc1ccc(C2CCCCN2Cc2cc(-c3ccccn3)no2)cc1 (centres undefined)  7.03%
15. NC(=O)COc1ccc(CN2CCC3(CC2)[C@H](O)C[C@@H]3O)cc1Cl  8.11%
16. CC(C)n1cnnc1SCCN(C)c1ccccc1  8.44%
17. CN(c1ncc(S(N)(=O)=O)s1)C1CCc2ccccc21 (centres undefined)  8.8%
18. Cc1nc[nH]c1CN(C)Cc1cnn(-c2ccc(F)cc2)c1  10.8%
19. Cc1cccc(C)c1Nc1noc2c1CN(C(=O)c1ccn(C)n1)CC2  15.9%
